These results are taken from PubChem BioAssay (EPA / NIEHS).

Activity calls are given as the source filed them. Rule for the calls: active = hit-call score of the fitted dose curve at least 0.9, where 1 is the maximum; inactive = score below 0.9.

Read-out in experiment [1]: Thrombomodulin, THBD (gene 7056)
Kind of experiment: BSK_CASM3C_Thrombomodulin: BioMAP Diversity Plus: CASM3C Assay for Thrombomodulin Biomarker Activity (AID 2283051).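 Note: thrombomodulin protein level measured by ELISA 24 h after dosing.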 The settings on record: primary human coronary artery smooth muscle cells; actives raise or lower the signal.

Read-out in experiment [2]: Tissue Factor, F3 (gene 2152)
Put plainly: BSK_CASM3C_TissueFactor: BioMAP Diversity Plus: CASM3C Assay for Tissue Factor Biomarker Activity (AID 2283052).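 Note: cell surface tissue factor protein level read by ELISA.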 Particulars: primary human coronary artery smooth muscle cells; actives raise or lower the signal.

Read-out in experiment [3]: Interferon-gamma inducible Protein 10 (IP10), CXCL10 (gene 3627)
Kind of experiment: BSK_hDFCGF_IP10: BioMAP Diversity Plus: hDFCGF Assay for Interferon-gamma inducible Protein 10 (IP10) Biomarker Activity (AID 2283053). Particulars: primary human foreskin fibroblasts; actives raise or lower the signal. An outline of the steps: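 Cells: human dermal foreskin fibroblasts. Exposure: 24 h post-dosing. Detection: IP-10 ELISA, with values expressed against DMSO controls and fitted in both directions.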

Read-out in experiment [4]: Urokinase-type plasminogen activator receptor (uPAR), PLAUR (gene 5329)
Put plainly: BSK_CASM3C_uPAR: BioMAP Diversity Plus: CASM3C Assay for Urokinase-type plasminogen activator receptor (uPAR) Biomarker Activity (AID 2283054).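 Note: cell-surface uPAR protein level quantified by ELISA.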 The settings on record: primary human coronary artery smooth muscle cells; actives raise or lower the signal.

Read-out in experiment [5]: Vascular cell adhesion molecule 1 (VCAM1), VCAM1 (gene 7412)
Put plainly: BSK_CASM3C_VCAM1: BioMAP Diversity Plus: CASM3C Assay for Vascular cell adhesion molecule 1 (VCAM1) Biomarker Activity (AID 2283055).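 Note: VCAM-1 protein level quantified by ELISA on the cells.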 Particulars: primary human coronary artery smooth muscle cells; actives raise or lower the signal.

Read-out in experiment [6]: Collagen III, COL3A1 (gene 1281)
Kind of experiment: BSK_hDFCGF_CollagenIII: BioMAP Diversity Plus: hDFCGF Assay for Collagen III Biomarker Activity (AID 2283056). Particulars: primary human foreskin fibroblasts; actives raise or lower the signal. An outline of the steps:
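Human foreskin primary fibroblasts were exposed to test chemicals for 24 h, after which collagen III was quantified by ELISA. Activity was fitted bidirectionally against DMSO as negative control and baseline.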

Read-out in experiment [7]: Epidermal growth factor receptor (EGFR), EGFR (gene 1956)
Put plainly: BSK_hDFCGF_EGFR: BioMAP Diversity Plus: hDFCGF Assay for Epidermal growth factor receptor (EGFR) Biomarker Activity (AID 2283057). The settings on record: primary human foreskin fibroblasts; actives raise or lower the signal. An outline of the steps: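 Dosing human primary skin fibroblasts, then measuring surface EGFR by ELISA at 24 h, gives the endpoint; gains and losses relative to DMSO were fitted in both directions.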

Read-out in experiment [8]: Interleukin-8 (IL8), CXCL8 (gene 3576)
Put plainly: BSK_hDFCGF_IL8: BioMAP Diversity Plus: hDFCGF Assay for Interleukin-8 (IL8) Biomarker Activity (AID 2283058). The settings on record: primary human foreskin fibroblasts; actives raise or lower the signal. In a few lines:
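hDFCGF human dermal fibroblasts; 24 h chemical exposure; IL-8 by ELISA; bidirectional curve fit vs DMSO baseline; gain or loss of signal scored.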

A short description of experiment [9]: BSK_hDFCGF_Proliferation: Cell Proliferation Assessment in the BioMAP Diversity Plus: hDFCGF Assay (AID 2283059).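 Note: curves fitted for both rise and fall of signal versus DMSO baseline.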 Particulars: primary human foreskin fibroblasts. An outline of the steps:
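Primary human foreskin fibroblasts, sub-confluent; […]; 10% TCA fix, 0.1% SRB stain, A560 total protein. Gain/loss fitted bidirectionally vs DMSO control.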

Read-out in experiment [10]: Macrophage colony-stimulating factor (MCSF), CSF1 (gene 1435)
Kind of experiment: BSK_hDFCGF_MCSF: BioMAP Diversity Plus: hDFCGF Assay for Macrophage colony-stimulating factor (MCSF) Biomarker Activity (AID 2283060). The settings on record: primary human foreskin fibroblasts; actives raise or lower the signal. In a few lines:
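Human foreskin primary fibroblasts were treated with test chemical for 24 h, and M-CSF was then measured by ELISA. Data were fitted bidirectionally against DMSO as the negative control and activity baseline.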

Experiment [11] in a line: BSK_hDFCGF_SRB: Viability Assessment in the BioMAP Diversity Plus: hDFCGF Assay (AID 2283061).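 Note: cells exposed to compound for 24 h before the read.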 Particulars: primary human foreskin fibroblasts. An outline of the steps: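 Human foreskin primary fibroblasts were treated with compound and assessed 24 h after dosing. Total protein was measured by sulforhodamine B staining (0.1% SRB after 10% TCA fixation, 560 nm read) as a cytotoxicity marker, with bidirectional fitting against DMSO baseline.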

Read-out in experiment [12]: TIMP metallopeptidase inhibitor 1 (TIMP1), TIMP1 (gene 7076)
Kind of experiment: BSK_hDFCGF_TIMP1: BioMAP Diversity Plus: hDFCGF Assay for TIMP metallopeptidase inhibitor 1 (TIMP1) Biomarker Activity (AID 2283062). The settings on record: primary human foreskin fibroblasts; actives raise or lower the signal. An outline of the steps:
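Primary human foreskin fibroblasts in the hDFCGF system were dosed with compound for 24 h, then TIMP-1 was measured by ELISA. Activity was fitted bidirectionally relative to DMSO control; parallel SRB staining assessed cytotoxicity.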

Read-out in experiment [13]: Monokine induced gamma interferon (MIG), CXCL9 (gene 4283)
Kind of experiment: BSK_hDFCGF_MIG: BioMAP Diversity Plus: hDFCGF Assay for Monokine induced gamma interferon (MIG) Biomarker Activity (AID 2283063). Particulars: primary human foreskin fibroblasts; actives raise or lower the signal. An outline of the steps:
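ELISA read-out of MIG from primary human dermal fibroblasts 24 h post-dosing. Gain or loss of signal fitted bidirectionally, DMSO as baseline.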

Read-out in experiment [14]: Matrix Metallopeptidase 1 (MMP1), MMP1 (gene 4312)
Kind of experiment: BSK_hDFCGF_MMP1: BioMAP Diversity Plus: hDFCGF Assay for Matrix Metallopeptidase 1 (MMP1) Biomarker Activity (AID 2283064). Particulars: primary human foreskin fibroblasts; actives raise or lower the signal. In a few lines:
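MMP1 levels quantified by ELISA 24 h after dosing human dermal fibroblast cultures, with parallel SRB total-protein staining for overt cytotoxicity. Data fitted in both directions against DMSO baseline.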

Read-out in experiment [15]: Vascular cell adhesion molecule 1 (VCAM1), VCAM1 (gene 7412)
Put plainly: BSK_hDFCGF_VCAM1: BioMAP Diversity Plus: hDFCGF Assay for Vascular cell adhesion molecule 1 (VCAM1) Biomarker Activity (AID 2283065).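 For AC50: VCAM-1 protein level quantified by ELISA after 24 h chemical exposure.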 The settings on record: primary human foreskin fibroblasts; actives raise or lower the signal. In a few lines: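 Primary human foreskin fibroblasts (hDFCGF system) were dosed with chemical and VCAM-1 was measured by ELISA 24 h later. Bidirectional curve fitting used DMSO as negative control and activity baseline.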

Read-out in experiment [16]: Plasminogen activator inhibitor-1 (PAI1), SERPINE1 (gene 5054)
Kind of experiment: BSK_hDFCGF_PAI1: BioMAP Diversity Plus: hDFCGF Assay for Plasminogen activator inhibitor-1 (PAI1) Biomarker Activity (AID 2283066). Particulars: primary human foreskin fibroblasts; actives raise or lower the signal. An outline of the steps:
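Fibroblasts from human foreskin were treated with test chemical. After 24 h, PAI-1 was measured by ELISA. Activity was fitted in both directions relative to DMSO.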

Read-out in experiment [17]: Intercellular Adhesion Molecule 1 (ICAM1), ICAM1 (gene 3383)
Put plainly: BSK_KF3CT_ICAM1: BioMAP Diversity Plus: KF3CT Assay for Intercellular Adhesion Molecule 1 (ICAM1) Biomarker Activity (AID 2283067). The settings on record: primary human keratinocytes with fibroblasts; actives raise or lower the signal. In a few lines:
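Human keratinocyte plus foreskin fibroblast primary co-culture was exposed to chemical for 24 h. ICAM-1 was then quantified by ELISA, and the data were fit bidirectionally against DMSO as the negative control and baseline.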

Read-out in experiment [18]: Interferon-gamma inducible Protein 10 (IP10), CXCL10 (gene 3627)
Put plainly: BSK_KF3CT_IP10: BioMAP Diversity Plus: KF3CT Assay for Interferon-gamma inducible Protein 10 (IP10) Biomarker Activity (AID 2283068). Particulars: primary human keratinocytes with fibroblasts; actives raise or lower the signal. In a few lines: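 In a primary skin co-culture of keratinocytes and fibroblasts, IP-10 is quantified by ELISA at 24 h after dosing. SRB staining of parallel wells monitors overt toxicity. Curves are fitted both directions against DMSO.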

A short description of experiment [19]: BSK_KF3CT_SRB: Viability Assessment in the BioMAP Diversity Plus: KF3CT Assay (AID 2283069). The settings on record: primary human keratinocytes with fibroblasts. An outline of the steps:
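Cytotoxicity was gauged by SRB staining (0.1% SRB, 10% TCA fixation, 560 nm) of parallel cultures at 24 h. The cells were primary human skin keratinocytes co-cultured with fibroblasts, and activity was fitted in both directions against DMSO.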

Read-out in experiment [20]: Interleukin-1 alpha (IL1a), IL1A (gene 3552)
Put plainly: BSK_KF3CT_IL1a: BioMAP Diversity Plus: KF3CT Assay for Interleukin-1 alpha (IL1a) Biomarker Activity (AID 2283070). The settings on record: primary human keratinocytes with fibroblasts; actives raise or lower the signal. In a few lines:
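IL-1a was detected by ELISA 24 h after chemical treatment of a co-culture of human skin keratinocytes and foreskin fibroblasts. Gain or loss of signal was fitted against the DMSO baseline.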

In the case of `CC(C)(C)OOC(C)(C)C`, the outcome in [1], in [2], in experiment [3], in experiment [4], in [5] and in experiment [6] was inactive. Besides, the outcome in experiment [7], in [8], in [9], in experiment [10], in experiment [11] and in experiment [12] was inactive. In addition, the outcome in experiment [13], in [14], in experiment [15], in experiment [16], in experiment [17] and in experiment [18] was inactive. In addition, the result in [19] and in experiment [20] was inactive.

Take `O=C(O)C(Cl)Cl`: the result in [1], in [2], in [3], in [4], in [5] and in [6] was inactive. Besides, the outcome in experiment [7], in experiment [8], in experiment [9], in [10], in experiment [11] and in experiment [12] was inactive. Besides, the outcome in experiment [13], in experiment [14], in experiment [15], in experiment [16], in [17] and in [18] was inactive. In addition, the outcome in [19] and in [20] was inactive.

In the case of `CCNc1nc(Cl)nc(NC(C)(C)C)n1`, the outcome in [1], in [2], in experiment [3], in experiment [4], in [5] and in experiment [6] was inactive. Moreover, the outcome in experiment [7], in experiment [8], in [9], in [10], in experiment [11] and in experiment [13] was inactive. For the same compound, the outcome in [14], in experiment [15], in experiment [16], in experiment [17], in experiment [18] and in experiment [19] was inactive. For the same compound, the result in [20] was inactive.

Take `Cc1cccc(N)c1`: the result in [1], in experiment [2], in [3], in experiment [4], in experiment [5] and in experiment [6] was inactive. Further, the result in experiment [7], in experiment [8], in experiment [10], in experiment [11], in [12] and in experiment [13] was inactive. Also, the outcome in experiment [14], in experiment [15], in experiment [16], in experiment [17], in experiment [18] and in experiment [19] was inactive. Moreover, the result in experiment [20] was inactive. The AC50 in experiment [9] is 0.148 µM (active).

As to `[N-]=[N+]=[N-]`, the outcome in [1], in experiment [2], in experiment [3], in experiment [4], in experiment [5] and in [6] was inactive. Further, the outcome in experiment [7], in experiment [8], in experiment [9], in experiment [10], in [11] and in [13] was inactive. The result in [14], in [15], in experiment [16], in [17], in experiment [18] and in experiment [19] was inactive. In experiment [20], the result was inactive.

In the case of `CCOP(=S)(Oc1ccc([N+](=O)[O-])cc1)c1ccccc1` (configuration not stated), the AC50 is 12.9 µM (active) in [1]; 20 µM (active) in experiment [3]; 8.08 µM (active) in [6]; 6.37 µM (active) in [9]; 7.24 µM (active) in [10]; 7.62 µM (active) in experiment [15]. For the same compound, in experiment [16], the half-maximal activity concentration (AC50) was 3.35 µM (active). The result in experiment [2], in [4], in [5], in experiment [7], in experiment [8] and in [11] was inactive. For the same compound, the result in [12], in experiment [13], in experiment [14], in [17], in experiment [18] and in experiment [19] was inactive. Moreover, in experiment [20], the outcome was inactive.

Turning to `Nc1cc2c3c(c1)C(c1ccccc1)=N[C@@H](NC(=O)c1cccnc1)C(=O)N3CC2`, the outcome in experiment [1], in [2], in experiment [3], in experiment [4], in experiment [5] and in experiment [6] was inactive. Moreover, the result in [7], in [8], in experiment [9], in [10], in experiment [11] and in [13] was inactive. For the same compound, the result in [14], in [15], in [17], in experiment [18], in experiment [19] and in experiment [20] was inactive. Also, the AC50 in experiment [16] was 0.523 µM (active).
